{"source": "paper PMC4336329", "about": "(PLoS ONE, 2015)", "note": "The campaign covered roughly 310,000 compounds. About 14,000 (4.5%) showed an effect of 50% or more. Effects have a minus sign here. For the sample, strong results were picked, then their nearest neighbours and some compounds at random.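 Note: peak tail current of the secondary pulse compared with the same well before compound.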", "data": [{"target": "human ether-à-go-go-related gene (hERG) potassium channel (human, UniProt Q12809)", "sequence (Q12809 whole entry, looked up)": "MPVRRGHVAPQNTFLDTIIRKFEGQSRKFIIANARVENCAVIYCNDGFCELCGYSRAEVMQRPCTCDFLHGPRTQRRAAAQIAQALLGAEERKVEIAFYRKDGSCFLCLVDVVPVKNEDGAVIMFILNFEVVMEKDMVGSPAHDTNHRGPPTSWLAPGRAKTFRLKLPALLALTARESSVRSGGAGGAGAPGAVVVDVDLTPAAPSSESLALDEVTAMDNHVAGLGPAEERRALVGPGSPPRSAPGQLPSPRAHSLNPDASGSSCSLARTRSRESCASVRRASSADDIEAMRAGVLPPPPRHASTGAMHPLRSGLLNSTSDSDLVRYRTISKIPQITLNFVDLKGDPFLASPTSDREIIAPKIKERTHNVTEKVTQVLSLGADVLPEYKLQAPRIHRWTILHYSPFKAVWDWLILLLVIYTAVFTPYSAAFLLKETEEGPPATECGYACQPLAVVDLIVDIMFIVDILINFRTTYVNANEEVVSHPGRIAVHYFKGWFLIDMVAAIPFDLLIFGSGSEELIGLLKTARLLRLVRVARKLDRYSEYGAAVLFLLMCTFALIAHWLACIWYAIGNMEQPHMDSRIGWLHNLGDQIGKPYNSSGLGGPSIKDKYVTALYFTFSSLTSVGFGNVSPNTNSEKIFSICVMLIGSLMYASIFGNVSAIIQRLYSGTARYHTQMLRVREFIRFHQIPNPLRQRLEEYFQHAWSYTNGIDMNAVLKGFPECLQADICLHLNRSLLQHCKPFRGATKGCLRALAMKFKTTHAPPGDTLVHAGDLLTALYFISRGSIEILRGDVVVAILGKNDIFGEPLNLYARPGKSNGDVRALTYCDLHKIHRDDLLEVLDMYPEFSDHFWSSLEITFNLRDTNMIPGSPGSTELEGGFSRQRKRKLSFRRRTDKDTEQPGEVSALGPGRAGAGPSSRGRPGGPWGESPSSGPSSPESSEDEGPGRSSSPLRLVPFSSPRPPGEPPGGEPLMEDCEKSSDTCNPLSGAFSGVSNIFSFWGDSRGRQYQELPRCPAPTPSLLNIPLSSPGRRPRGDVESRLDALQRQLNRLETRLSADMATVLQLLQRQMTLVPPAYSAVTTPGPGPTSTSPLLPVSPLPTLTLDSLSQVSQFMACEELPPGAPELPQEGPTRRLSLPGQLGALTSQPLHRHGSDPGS", "test": "primary screen, population patch clamp on CHO cells stably expressing hERG; higher = less effect of the substance", "units": {"hERG current change (%, negative = inhibition) at 10uM": "%"}, "values": [{"smiles": "Cc1ccc(CN2C(=O)C(CC(C)C)Nc3ncnc(N4CCN(c5ccccn5)CC4)c32)cc1.O=C(O)C(F)(F)F", "note": "(centres unmarked)", "hERG current change (%, negative = inhibition) at 10uM": -43.3}, {"smiles": "O=C(COC(=O)C1CCCCC1)Nc1ccc(N2CCCCC2)cc1", "hERG current change (%, negative = inhibition) at 10uM": 2.16}, {"smiles": "Cc1ccc(NC(=O)c2ccc(Oc3ncccn3)cc2)cc1", "hERG current change (%, negative = inhibition) at 10uM": 12.2}, {"smiles": "COC(=O)/C(=N\\OCc1ccc(C#N)cc1)c1c(C)nn(C)c1C", "hERG current change (%, negative = inhibition) at 10uM": -29.3}, {"smiles": "Cn1c(SCc2cccc([N+](=O)[O-])c2)nc2c(c1=O)SCC2", "hERG current change (%, negative = inhibition) at 10uM": -36.6}, {"smiles": "O=C(NCc1cccnc1)c1ccccc1NS(=O)(=O)c1ccc(F)cc1F", "hERG current change (%, negative = inhibition) at 10uM": 9.6}, {"smiles": "CC1CN(C)C(C)C/C1=N\\Oc1ccc([N+](=O)[O-])cc1.Cl", "note": "(centres unmarked)", "hERG current change (%, negative = inhibition) at 10uM": -78.6}, {"smiles": "O=C(Nc1nc2ccccc2s1)C1CCN(C(=O)c2ccco2)CC1", "hERG current change (%, negative = inhibition) at 10uM": -41.9}, {"smiles": "Cc1ccc(N2CCCn3c2cc(C)c(C#N)c3=O)cc1Cl", "hERG current change (%, negative = inhibition) at 10uM": -22.8}, {"smiles": "CC(C)c1nc(N2CCN(C(=O)c3ccco3)CC2)c(C#N)c2c1COC(C)(C)C2", "hERG current change (%, negative = inhibition) at 10uM": -71.5}, {"smiles": "C/C(=N\\Nc1nc2ccccc2[nH]1)c1cccs1", "hERG current change (%, negative = inhibition) at 10uM": -19.2}, {"smiles": "CCCc1ccc(S(=O)(=O)N2CCN(C(C)C(=O)NCc3ccc(OC)cc3)CC2)cc1", "note": "(centres unmarked)", "hERG current change (%, negative = inhibition) at 10uM": -57.4}, {"smiles": "CCOc1ccc(S(=O)(=O)N2CCOCC2)cc1NC(=O)CSCC(=O)Nc1ccc(C)cc1", "hERG current change (%, negative = inhibition) at 10uM": -18.2}, {"smiles": "COc1ccc(C(CCNCc2ccc(OC)c(OC)c2)c2ccc(F)cc2)cc1", "note": "(centres unmarked)", "hERG current change (%, negative = inhibition) at 10uM": -71.3}, {"smiles": "Cc1ccc(C)c(C(=O)COC(=O)Cn2[nH]c(=O)c3ccccc3c2=O)c1", "hERG current change (%, negative = inhibition) at 10uM": 5.51}, {"smiles": "Cc1ccc2nc(/C(C#N)=C\\c3ccc(Oc4ccc(C(F)(F)F)cc4[N+](=O)[O-])cc3)[nH]c2c1", "hERG current change (%, negative = inhibition) at 10uM": 20.8}, {"smiles": "COc1ccc(NC(=O)c2c(NC(=O)CNCc3ccco3)sc3c2CCC3)cc1", "hERG current change (%, negative = inhibition) at 10uM": 17.8}, {"smiles": "COc1cccc(-n2ccnc2SCC(=O)Nc2nccs2)c1", "hERG current change (%, negative = inhibition) at 10uM": -6.22}, {"smiles": "O=C(/C=C/c1cccc([N+](=O)[O-])c1)NC1CC2CCC1C2", "note": "(centres unmarked)", "hERG current change (%, negative = inhibition) at 10uM": -24.7}, {"smiles": "COc1cccc(CN2CCN(Cc3ccc(C)o3)CC2CCO)c1", "note": "(centres unmarked)", "hERG current change (%, negative = inhibition) at 10uM": -21.2}, {"smiles": "O=C(CN1N=C(c2ccc(Cl)cc2)CCC1=O)NCc1cccnc1", "hERG current change (%, negative = inhibition) at 10uM": -26.4}, {"smiles": "CCC(C)(C)C1CCc2c(sc(NC(=O)c3ccccc3C(=O)O)c2C#N)C1", "note": "(centres unmarked)", "hERG current change (%, negative = inhibition) at 10uM": 10.3}, {"smiles": "CCOc1ccccc1NC(=O)CSc1nnc(-c2ccccn2)n1Cc1ccco1", "hERG current change (%, negative = inhibition) at 10uM": -67.3}, {"smiles": "CCC(=O)N1N=C(c2ccc(C)o2)CC1c1ccc(Br)cc1", "note": "(centres unmarked)", "hERG current change (%, negative = inhibition) at 10uM": -23.4}, {"smiles": "CCn1cc([C@@H]2C[C@H]3CN(Cc4cccc(Cl)c4)C(=O)[C@]34CCCN24)c(C)n1", "hERG current change (%, negative = inhibition) at 10uM": -41.7}, {"smiles": "COc1ccc(C(c2nnnn2C(C)(C)C)N2CCN(C(=O)c3ccco3)CC2)cc1", "note": "(centres unmarked)", "hERG current change (%, negative = inhibition) at 10uM": -37.4}, {"smiles": "Cc1ccc(-n2nc(C(=O)N3CCN(C)CC3)c3c4ccccc4n(C)c3c2=O)cc1", "hERG current change (%, negative = inhibition) at 10uM": 5.61}, {"smiles": "CC1CN(C(=S)Nc2ccc(SC(F)F)cc2)CC(C)O1", "note": "(centres unmarked)", "hERG current change (%, negative = inhibition) at 10uM": -27.6}, {"smiles": "CC(C)(CN1CCCC1)NS(=O)(=O)c1ccccc1.Cl", "hERG current change (%, negative = inhibition) at 10uM": 24.7}, {"smiles": "CCN1CCN(c2cc(C)c3cc(NC(=O)c4cncc(Br)c4)ccc3n2)CC1", "hERG current change (%, negative = inhibition) at 10uM": -51.8}, {"smiles": "CCCn1c(CN(C)Cc2ccccc2)nc2c1c(=O)n(C)c(=O)n2C", "hERG current change (%, negative = inhibition) at 10uM": -23.4}, {"smiles": "COc1ccccc1NC(=S)N/N=C1\\CC(C)(C)Oc2ccc(O)cc21", "hERG current change (%, negative = inhibition) at 10uM": 0.968}, {"smiles": "Cc1ccc(S(=O)(=O)NCC(=O)OCC(=O)Nc2cccc(S(=O)(=O)NC3=NCCCCC3)c2)cc1C", "hERG current change (%, negative = inhibition) at 10uM": -1.1}, {"smiles": "CC1=C(C(=O)OCc2ccccc2)C(c2ccc(-c3ccccc3)cc2)NC(=O)N1CCCCCC(=O)O", "note": "(centres unmarked)", "hERG current change (%, negative = inhibition) at 10uM": -2.3}, {"smiles": "O=C(CN1CCN(Cc2ccccc2Cl)CC1)N/N=C/C=C/c1ccccc1[N+](=O)[O-]", "hERG current change (%, negative = inhibition) at 10uM": -71.6}, {"smiles": "CCN(CC)CCCN(C(=O)c1cccc(C)c1)c1nc(-c2ccc(OC)cc2)cs1", "hERG current change (%, negative = inhibition) at 10uM": -78.2}, {"smiles": "CCOc1ccccc1N(CC(=O)NC1CCCC1)C(=O)CCCC(=O)Nc1ccccn1", "hERG current change (%, negative = inhibition) at 10uM": -8.6}, {"smiles": "CS(=O)(=O)N1CCN(C(=O)c2csc3ccccc23)CC1", "hERG current change (%, negative = inhibition) at 10uM": 2.35}, {"smiles": "COc1cccc(OCc2cc(C(=O)N3CCC(c4ccncc4)CC3)no2)c1", "hERG current change (%, negative = inhibition) at 10uM": -40.9}, {"smiles": "COc1cc(C(=O)NC2CCN(Cc3nnnn3Cc3ccc(F)cc3)CC2)cc(OC)c1OC", "hERG current change (%, negative = inhibition) at 10uM": -0.888}, {"smiles": "COc1cccc(-c2csc(/C(C#N)=C/Nc3cc4oc5ccccc5c4cc3OC)n2)c1", "hERG current change (%, negative = inhibition) at 10uM": 12.8}, {"smiles": "COc1ccc(CCC(=O)Nc2cc(Cl)ccc2N2CCN(C)CC2)cc1", "hERG current change (%, negative = inhibition) at 10uM": -50.1}, {"smiles": "COc1cc(OC)c2ccc(=O)oc2c1C(CC(=O)N1CCCC(C)C1)c1ccc2c(c1)OCO2", "note": "(centres unmarked)", "hERG current change (%, negative = inhibition) at 10uM": 4.24}, {"smiles": "Cc1cc(O)c(C2=Nc3ccccc3SC(c3ccc(Cl)cc3)C2)c(=O)o1", "note": "(centres unmarked)", "hERG current change (%, negative = inhibition) at 10uM": 19.4}, {"smiles": "Cc1cc(C(=O)Nn2c(-c3ccncc3)nc3ccccc3c2=O)ccc1[N+](=O)[O-]", "hERG current change (%, negative = inhibition) at 10uM": 31.8}, {"smiles": "O=C(CSc1nnc2c(n1)[nH]c1ccc(F)cc12)N1CCOCC1", "hERG current change (%, negative = inhibition) at 10uM": 5.63}, {"smiles": "Cc1cc(OCC(=O)N2CCC(C(=O)O)(c3ccccc3)CC2)c2c(C)cc(=O)oc2c1", "hERG current change (%, negative = inhibition) at 10uM": 11.6}]}]}
